Measured values reported in PubChem BioAssay AID1159580 (chemical genetic matrix, 2015).
Several values for one entry are separate records, joined by “and”; a condition that tells them apart may be missing. Identical values can stand only once. The whole screen tested about 5,500 compounds, of which about 2,000 (36%) were called active. Roughly 18% stayed inconclusive and do not appear here. Cut-off read from the data, not from the text of the source: active = normalized growth mostly below about 0.91 (no sharp cut-off); inconclusive = no clear call, values can overlap the other calls; inactive = mostly above about 0.92. Some of the results follow.

Experiment: chemical genetic growth profiling, strain panel (AID 1159580);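 note: tested at 20 µM; growth read once vehicle control cultures reached saturation at 30 °C; 1 = growth at the plate median or of vehicle wells; lower values mean less growth of the strain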
Settings: S. cerevisiae deletion strains, growth OD

Measured: normalized growth

O=C1OCCN1/N=C\c1ccc([N+](=O)[O-])o1
inactive: locus YAL013W, strain DEP1, stronger effect = lower value 0.986 | locus YAL021C, strain ccr4, stronger effect = lower value 0.961 | locus YAL030W, strain snc1, stronger effect = lower value 0.999 | locus YBL061C, strain skt5, stronger effect = lower value 1 | locus YBR009C, strain hhf1, stronger effect = lower value 0.97 | locus YBR021W, strain FUR4, stronger effect = lower value 1.03 | locus YBR023C, strain chs3, stronger effect = lower value 1 | locus YBR171W, strain sec66, stronger effect = lower value 0.987 | locus YBR229C, strain ROT2, stronger effect = lower value 0.999 | locus YBR231C, strain swc5, stronger effect = lower value 0.929 | locus YBR279W, strain paf1, stronger effect = lower value 0.986 | locus YCL011C, strain gbp2, stronger effect = lower value 0.991 | locus YCL016C, strain dcc1, stronger effect = lower value 0.935 | locus YCL029C, strain bik1, stronger effect = lower value 0.97 | locus YCL061C, strain MRC1, stronger effect = lower value 0.987 | locus YCL069W, strain vba3, stronger effect = lower value 0.993 | locus YCR088W, strain abp1, stronger effect = lower value 0.976 | locus YDL005C, strain med2, stronger effect = lower value 0.998 | locus YDL035C, strain GPR1, stronger effect = lower value 0.913 | locus YDL040C, strain nat1, stronger effect = lower value 1 | locus YDL074C, strain BRE1, stronger effect = lower value 0.885 | locus YDL101C, strain DUN1, stronger effect = lower value 0.95 | locus YDL185W, strain tfp1, stronger effect = lower value 0.993 | locus YDL192W, strain arf1, stronger effect = lower value 0.99 | locus YDR001C, strain nth1, stronger effect = lower value 1 | locus YDR069C, strain doa4, stronger effect = lower value 0.928 | locus YDR101C, strain arx1, stronger effect = lower value 0.92 | locus YDR137W, strain rgp1, stronger effect = lower value 0.901 | locus YDR150W, strain NUM1, stronger effect = lower value 1.01 | locus YDR159W, strain sac3, stronger effect = lower value 1.01 | locus YDR195W, strain ref2 1.14 | locus YDR297W, strain sur2, stronger effect = lower value 0.992 | locus YDR318W, strain mcm21, stronger effect = lower value 0.919 | locus YDR334W, strain swr1, stronger effect = lower value 1.01 | locus YDR335W, strain msn5, stronger effect = lower value 0.975 | locus YDR388W, stronger effect = lower value 0.982 | locus YEL003W, strain gim4, stronger effect = lower value 0.916 | locus YEL037C, strain rad23, stronger effect = lower value 0.986 | locus YEL061C, strain CIN8 (second series), stronger effect = lower value 1 | locus YEL061C, strain CIN8, stronger effect = lower value 0.999 | locus YER015W, strain faa2, stronger effect = lower value 0.986 | locus YER016W, strain bim1, stronger effect = lower value 0.932 | locus YER110C, stronger effect = lower value 0.979 | locus YER111C, strain swi4, stronger effect = lower value 1.01 | locus YER155C, strain BEM2, stronger effect = lower value 0.996 | locus YER167W, strain BCK2, stronger effect = lower value 0.978 | locus YFR010W, strain ubp6, stronger effect = lower value 0.919 | locus YGL078C, strain dbp3, stronger effect = lower value 0.955 | locus YGL167C, strain pmr1, stronger effect = lower value 1 | locus YGL173C, strain kem1, stronger effect = lower value 0.982 | locus YGL227W, strain vid30, stronger effect = lower value 1 | locus YGL240W, strain doc1, stronger effect = lower value 0.935 | locus YGL248W, strain PDE1, stronger effect = lower value 0.944 | locus YGL253W, strain hxk2, stronger effect = lower value 0.934 | locus YGR135W, strain pre9, stronger effect = lower value 0.936 | locus YGR252W, strain gcn5, stronger effect = lower value 0.808 | locus YHR013C, strain ard1, stronger effect = lower value 1.01 | locus YHR027C, strain rpn1, stronger effect = lower value 0.967 | locus YHR030C, strain SLT2, stronger effect = lower value 1 and 0.876 | locus YHR079C, strain IRE1 (second series), stronger effect = lower value 0.937 | locus YHR079C, strain IRE1, stronger effect = lower value 0.88 | locus YHR094C, strain hxt1, stronger effect = lower value 0.999 | locus YHR129C, strain ARP1, stronger effect = lower value 0.992 | locus YHR142W, strain chs7, stronger effect = lower value 0.967 | locus YHR200W, strain rpn10, stronger effect = lower value 0.995 | locus YIL066C, strain RNR3, stronger effect = lower value 0.997 | locus YIL073C, strain SPO22, stronger effect = lower value 0.761 | locus YIL125W, strain kgd1, stronger effect = lower value 0.974 | locus YIR030C, strain dcg1, stronger effect = lower value 0.967 | locus YJL092W, strain hpr5, stronger effect = lower value 0.937 | locus YJL095W, strain BCK1 (second series), stronger effect = lower value 1.02 | locus YJL115W, strain asf1, stronger effect = lower value 0.982 | locus YJL129C, strain trk1, stronger effect = lower value 1.09 | locus YJL134W, strain LCB3, stronger effect = lower value 0.998 | locus YJL154C, strain vps35, stronger effect = lower value 0.993 | locus YJL164C, strain tpk1, stronger effect = lower value 0.962 | locus YJL166W, strain qcr8, stronger effect = lower value 0.985 | locus YJL168C, strain set2, stronger effect = lower value 0.999 | locus YJL187C, strain SWE1 (second series), stronger effect = lower value 0.971 | locus YJL187C, strain SWE1, stronger effect = lower value 1 | locus YJR066W, strain TOR1, stronger effect = lower value 0.826
0.883 (inactive) and 0.85 (active): locus YJL095W, strain BCK1, stronger effect = lower value
active: locus YAL026C, strain drs2, stronger effect = lower value 0.889 | locus YDR162C, strain NBP2, stronger effect = lower value 0.771 | locus YDR392W, strain spt3, stronger effect = lower value 0.72 | locus YDR502C, strain sam2, stronger effect = lower value 0.92 | locus YER155C, strain BEM2 (second series), stronger effect = lower value 0.788 | locus YGL086W, strain mad1, stronger effect = lower value 0.923 | locus YJR043C, strain POL32, stronger effect = lower value 0.762
